Screening results from PubChem BioAssay.
The list is not random: actives were taken first. Their share in the collection is about 7.3%.
AmpC inh detg – inhibitors of E. coli AmpC beta-lactamase with detergent; 370,000 compounds, 0.041% hits; Potency, µM (series often up to 114 µM), for the others: top-dose activity change, negative = inhibition, actives largely listed as inhibitors; P00811; AmpC hydrolysis of nitrocefin, absorbance 480 nm, 0.01% Triton;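 further: potency means the concentration at half of the fitted maximal effect; 0% = no-compound wells and -100% = no-enzyme wells; nearly all actives have a fitted effect of over 25% in size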
Target sequence (P00811 whole entry, looked up): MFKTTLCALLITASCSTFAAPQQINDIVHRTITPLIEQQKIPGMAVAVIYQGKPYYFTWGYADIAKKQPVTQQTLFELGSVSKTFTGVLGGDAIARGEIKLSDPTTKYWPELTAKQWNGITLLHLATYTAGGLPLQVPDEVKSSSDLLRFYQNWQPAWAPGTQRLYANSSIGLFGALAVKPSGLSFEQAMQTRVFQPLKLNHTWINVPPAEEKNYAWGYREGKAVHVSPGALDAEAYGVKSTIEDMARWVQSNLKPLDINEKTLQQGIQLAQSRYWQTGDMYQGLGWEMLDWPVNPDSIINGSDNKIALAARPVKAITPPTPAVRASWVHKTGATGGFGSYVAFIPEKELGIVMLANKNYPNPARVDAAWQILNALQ
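20 mM phosphate pH 7.0 + 0.01% (detergent screen) or 0.0001% Triton X-100; 5.3 nM AmpC reagent; cpd preinc 15 min RT; nitrocefin (800 uM stock) to start; A480 q20 s × 4 min; Activity was normalised to no-enzyme and no-compound control wells.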
HCV inh – HCV inhibition; Huh7.5.1 HCVcc-Cre infection, luciferase reporter, 44 h; 340,000 compounds, 3.4% hits; AID 651820; Potency, µM (doses to about 41.8 µM), without a hit: top-dose activity change, negative = inhibition, hits mostly inhibitors; further: potency means the concentration at half of the fitted maximal effect
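Whole-lifecycle infectious HCVcc-Cre system; cells 1,000/well, compound then virus (~0.5 moi) added 4 h after plating, 44 h culture. Luciferase read 15 sec following 15 min substrate incubation, room temp.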
AmpC inh no detg – inhibitors of E. coli AmpC beta-lactamase without detergent | P00811 | 330,000 compounds, 0.52% hits | AmpC nitrocefin hydrolysis, absorbance 480 nm, 0.0001% Triton | Potency, µM (titrated, usually from 57.1 µM), without a hit: at the highest dose activity change, negative = inhibition, hits mostly inhibitors;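 further: potency means the concentration at half of the fitted maximal effect; plate controls were no compound for no effect and no enzyme for full effect; nearly all actives have a fitted effect of over 20% in size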
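AmpC (5.3 nM in the dispensed reagent) in 20 mM phosphate pH 7.0 with 0.01% (detergent screen) or 0.0001% Triton X-100 was preincubated with compounds for 15 min at room temperature. Nitrocefin was then added from an 800 uM solution, and hydrolysis was followed at 480 nm.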
FMDV inh – antivirals against foot and mouth disease virus. 410,000 compounds, 1.2% hits. Potency, µM (top dose mostly 57.9 µM), without a hit: at the top dose activity change, negative = inhibition, hits mostly inhibitors. FMDV antiviral cell-based qHTS; calls by dose curve; tested in HEK293T cells; further: read-out not given here; potency means the concentration at half of the fitted maximal effect; nearly all actives have a fitted effect of over 45% in size
HCMV inh – human cytomegalovirus inhibition. HFF cells, HCMV-luciferase reporter, 72 h; hits give low values. activity change, negative = inhibition, % at 57.5 µM. 410,000 compounds, 4.5% hits. AID 1259415; in the data active means activity change below about -60%; inconclusive means no clear call, values can overlap the other calls; inactive means above about -39%
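Screen run at 2 compound doses on HFFs infected with reporter HCMV, MOI 1 PFU/cell. Luciferase activity from cell lysates at 72 h post infection gave inhibition relative to buffer-only and Salinomycin wells.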
Active calls of the source: *; ? = inconclusive; nt = no result given. Unless noted, the call rests on the fitted dose curve; in most records, active means well fitted curve in the direction sought with a large enough effect; inconclusive means small, poorly fitted or top-dose-only effect, or another doubt; inactive means no such curve, though single readings can be large; an effect the other way counts as inactive or inconclusive. Unless noted, on the % scale 0 is the no-effect control and ±100 the full control effect.

SMILES | AmpC inh detg | HCV inh | AmpC inh no detg | FMDV inh | HCMV inh
O=C(c1ncn(Cc2ccccc2)c1C(=O)N1CCN(c2ccccc2)CC1)N1CCN(c2ccccc2)CC1 | nt | -19.2% | 188.9% | -9.0% | 7.0
c1ccc(-c2oc3ncnc(NCCCn4ccnc4)c3c2-c2ccccc2)cc1 | -11.8% | 11.2µM* | 178.7% | ? | nt
COc1ccc(NC(=O)CCN2CCN(CCO)CC2)c(OC)c1 | 13.0% | nt | nt | -9.4% | 13.6
Cc1cc(C)cc(-n2ccn(CC(=O)Nc3ccccc3C(F)(F)F)c(=O)c2=O)c1 | 12.2% | nt | nt | -8.5% | -16.6
COc1cccc(CNC(=O)[C@H]2[C@H](CO)[C@H]3Cn4c(cccc4=O)[C@@H]2N3C(=O)C2CC2)c1 | nt | nt | nt | nt | -19.7
CCn1cc(CNCc2ccc(OCC(O)CN(C)Cc3ccccc3)cc2)cn1 (stereo not drawn) | -9.3% | 10µM* | -16.8% | -14.4% | nt
COc1ccc(-c2noc(C3CCCN(C(=O)c4ccccc4OC)C3)n2)cc1OC (stereo not drawn) | -8.9% | -21.4% | 117.3% | ? | 38.5
Cc1sc(NC(=O)c2ccco2)c(C(c2cccnc2)N2CCC(C)CC2)c1C (stereo not drawn) | -0.8% | 8.91µM* | 19.4% | 17.8µM* | -92.8*
COc1cccc(Nc2sc(C(=O)c3ccc(F)cc3)c(N)c2C(=O)NCc2ccc(Cl)cc2)c1 | 14.2% | nt | nt | -17.9% | 26.8
CCc1ccc(S(=O)(=O)N(C(C)=O)c2ccc3oc4c(c3c2)CCCC4)cc1 | -5.4% | nt | nt | -16.6% | -91.6*
O=C(Nc1cccc(S(=O)(=O)N2CCCC2)c1)c1cccc(S(=O)(=O)N2CCOCC2)c1 | -4.7% | ? | -31.5% | -16.5% | -12.6
Cc1ccccc1Cc1nc2cccnc2n1C1CCN(C(=O)CC2NC(=O)c3ccccc32)CC1 (stereo not drawn) | nt | nt | nt | -24.4% | nt
COc1ccc(C(C)(NC(C)=O)c2nc(-c3ccccc3OC)cs2)cc1 (stereo not drawn) | nt | nt | nt | -23.6% | -8.7
COCCNc1nc2c(c(=O)n(Cc3ccc(OC)cc3)c(=O)n2C)n1C | -4.3% | 10.6% | 14.0% | ? | -17.6
O=S(=O)(c1ccccc1)N1CCN(C(=S)NCCc2ccccc2)CC1 | -7.5% | -6.1% | -26.6% | 30.4% | -72.3*
CCOC(=O)C1CCN(C(=O)c2ccc3c(c2)sc2nc(-c4ccc(OC)cc4)cn23)CC1 | 2.0% | nt | nt | -28.7% | nt
CCOC(=O)C1CCN(S(=O)(=O)c2ccc3c(c2)NC(=O)C(C)C(=O)N3)CC1 (stereo not drawn) | 1.2% | -4.8% | -26.6% | -25.4% | 3.8
CCOC(=O)C1CCN(C(=O)c2cccc(N3C(=O)NC4CC3(C)Oc3ccc(C)cc34)c2)CC1 (stereo not drawn) | ? | -11.2% | 143.1% | 7.8% | -24.3
CCCn1nc(C(=O)Nc2ccc3nc(N4CCOCC4)sc3c2)ccc1=O | -10.5% | ? | 70.7% | 12.6µM* | -76.2*
COc1ccc(NC(=O)Cn2c(=O)n(-c3cc(C)cc(C)c3)c(=O)c3oc4ccccc4c32)cc1OC | -4.0% | nt | nt | -8.4% | -83.5*
Cn1c(C(=O)NCc2ccccc2Cl)cc2sc(Cl)cc21 | 18.1% | nt | nt | 12.5% | -62.3*
Cc1cccc(/C=N/NC(=O)c2cccc([N+](=O)[O-])c2)n1 | -5.5% | -12.4% | -4.0% | -14.9% | -22.7
COC(=O)c1c[nH]c2c1-c1cc(C(=O)OCc3ccccc3)n(S(=O)(=O)c3ccc(C)cc3)c1C(=O)C2=O | nt | ? | nt | 7.94µM* | 111.9
CC(OC(=O)c1ccc(Cl)c(S(N)(=O)=O)c1)C(=O)NCC1CCCCC1 (stereo not drawn) | -3.5% | ? | -17.0% | 2.6% | -87.0*
CCOc1ccc(/C=C2\SC(=S)N(CCCC(=O)NCCCN3CCOCC3)C2=O)cc1 | 5.7% | -16.2% | 102.5% | 11.2µM* | -95.0*
CCn1nc(-c2cccs2)nc2c(=O)n(C)c(=O)nc1-2 | -6.9% | 0.562µM* | -12.2% | 1.58µM* | nt
COCCCNc1nnc(Cc2ccc(Cl)cc2)c(=O)[nH]1 | -4.3% | -1.9% | -8.7% | -27.9% | -74.9*
COc1ccccc1CNS(=O)(=O)c1ccc2c(c1)CC(C)N2C(=O)C1CCC1 (stereo not drawn) | ? | ? | -18.7% | ? | -61.3*
CC1CCCN(C(=O)c2ccc3c(=O)n(C4CCCC4)c(=S)[nH]c3c2)C1 (stereo not drawn) | -6.6% | 10µM* | -19.6% | ? | -62.4*
